Data as given in the supplement of paper PMC9023506.
Counter-ions that a name gives are not always drawn.

Test system: Danio rerio larvae (5 dpf)
Test: excitability to 1-s acoustic pulses, difference vs DMSO (percentage points (treated minus DMSO)); higher = more of the behaviour than the DMSO vehicle control
Conditions: 10 µM; exposure time: 3 h pre-incubation + 3 h imaging
Description: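 5-dpf wild-type zebrafish larvae were imaged in 96-well plates. They were treated with 190 Tocris FDA-approved drugs at 10 µM (1 µl/ml DMSO) for 3 h before and 3 h during imaging at 28.5 °C, 48 larvae per drug. Automated image analysis gave % time moving and optomotor responses. Values are drug group mean minus DMSO vehicle mean (n=844), in percentage points, for 10 behaviours.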

Row | SMILES | excitability to 1-s acoustic pulses
1 | CC[C@H](C)C(=O)O[C@H]1C[C@@H](C)C=C2C=C[C@H](C)[C@H](CC[C@@H]3C[C@@H](O)CC(=O)O3)[C@H]21 [Lovastatin] | 12.6
2 | CCc1nc(N)nc(N)c1-c1ccc(Cl)cc1 [Pyrimethamine] | 6.41
3 | C[C@@H]1C[C@H]2[C@@H]3CCC4=CC(=O)C=C[C@]4(C)[C@@]3(F)[C@@H](O)C[C@]2(C)[C@@]1(O)C(=O)CO [Dexamethasone] | -5.75
4 | CC1CNc2c(cccc2S(=O)(=O)N[C@@H](CCCNC(=N)N)C(=O)N2CC[C@@H](C)C[C@@H]2C(=O)O)C1 (stereo not given in full) [Argatroban] | 0.477
5 | Cn1nnc2c(C(N)=O)ncn2c1=O [Temozolomide] | -2.39
6 | CC(=O)O[C@]1(C(C)=O)CC[C@H]2[C@@H]3C=C(C)C4=CC(=O)CC[C@]4(C)[C@H]3CC[C@@]21C [Megestrol Acetate] | 14.4
7 | OCc1cc(C(O)CNCCCCCCOCCCCc2ccccc2)ccc1O (stereo not given) [Salmeterol xinafoate] | 12.3
8 | OCCN(CCO)c1nc(N2CCCCC2)c2nc(N(CCO)CCO)nc(N3CCCCC3)c2n1 [Dipyridamole] | -3.05
9 | C#C[C@]1(O)CC[C@H]2[C@@H]3CCC4=CC(=O)CC[C@@H]4[C@H]3CC[C@@]21CC [Levonorgestrel] | 1.14
10 | CCOC(=O)[C@H](CCc1ccccc1)N[C@@H](C)C(=O)N1[C@H](C(=O)O)C[C@@H]2CCC[C@@H]21 [Ramipril] | 4.17
11 | Cc1ccc(NC(=O)c2ccc(CN3CCN(C)CC3)cc2)cc1Nc1nccc(-c2cccnc2)n1 [Imatinib mesylate] | 12.7
12 | CCCc1nn(C)c2c(=O)[nH]c(-c3cc(S(=O)(=O)N4CCN(C)CC4)ccc3OCC)nc12 [Sildenafil citrate] | 4.02
13 | Nc1ncn([C@H]2C[C@H](O)[C@@H](CO)O2)c(=O)n1 [Decitabine] | 6.23
14 | Cc1ccc(O)c([C@H](CCN(C(C)C)C(C)C)c2ccccc2)c1 [Tolterodine L-tartrate] | 7.2
15 | COC(=O)C1=C(C)NC(C)=C(C(=O)OC(C)C)C1c1cccc2nonc12 (stereo not given) [Isradipine] | 19.8
16 | COc1ccc(Cl)cc1C(=O)NCCc1ccc(S(=O)(=O)NC(=O)NC2CCCCC2)cc1 [Glibenclamide] | -0.0554
17 | Nc1nc(Cl)nc2c1ncn2[C@@H]1O[C@H](CO)[C@@H](O)[C@@H]1F [Clofarabine] | 2.22
18 | Nc1nc(F)nc2c1ncn2[C@@H]1O[C@H](CO)[C@@H](O)[C@@H]1O [Fludarabine] | 3.42
19 | N[C@@H]1[C@H]2CN(c3nc4c(cc3F)c(=O)c(C(=O)O)cn4-c3ccc(F)cc3F)C[C@@H]12 [Trovafloxacin mesylate] | 11.3
20 | CNS(=O)(=O)Cc1ccc2[nH]cc(CCN(C)C)c2c1 [Sumatriptan succinate] | -8.18

Row | SMILES | excitability to 1-s acoustic pulses
21 | Brc1c(NC2=NCCN2)ccc2nccnc12 | 7.01
22 | CN1CCN(CCCN2c3ccccc3Sc3ccc(Cl)cc32)CC1 [Prochlorperazine dimaleate] | 23.6
23 | O=C(NCC1CCCCN1)c1cc(OCC(F)(F)F)ccc1OCC(F)(F)F (stereo not given) [Flecainide acetate] | 5.58
24 | CN1CCC[C@@H]1CCO[C@](C)(c1ccccc1)c1ccc(Cl)cc1 [Clemastine fumarate] | 15.4
25 | NS(=O)(=O)c1cc(C(=O)O)c(NCc2ccco2)cc1Cl [Furosemide] | 0.211
26 | COc1cc2nc(N3CCN(C(=O)c4ccco4)CC3)nc(N)c2cc1OC [Prazosin hydrochloride] | 13.5
27 | CC(C)c1nc(CN(C)C(=O)N[C@H](C(=O)N[C@@H](Cc2ccccc2)C[C@H](O)[C@H](Cc2ccccc2)NC(=O)OCc2cncs2)C(C)C)cs1 [Ritonavir] | 7.52
28 | COCCCOc1cc(C[C@@H](C[C@H](N)[C@@H](O)C[C@H](C(=O)NCC(C)(C)C(N)=O)C(C)C)C(C)C)ccc1OC [Aliskiren hemifumarate] | 12.2
29 | CC(C)(C#N)c1cc(Cn2cncn2)cc(C(C)(C)C#N)c1 [Anastrozole] | 3.65
30 | Nc1ccn([C@@H]2O[C@H](CO)[C@@H](O)C2(F)F)c(=O)n1 [Gemcitabine hydrochloride] | -1.2
31 | O=C(c1ccc(OCCN2CCCCC2)cc1)c1c(-c2ccc(O)cc2)sc2cc(O)ccc12 [Raloxifene hydrochloride] | 9.93
32 | CNC(=O)c1cc(Oc2ccc(NC(=O)Nc3ccc(Cl)c(C(F)(F)F)c3)cc2)ccn1 [Sorafenib] | 14.4
33 | Nc1cc(N2CCCCC2)nc(N)[n+]1[O-] [Minoxidil] | 1
34 | COc1cc2nc(N3CCN(C(=O)C4COc5ccccc5O4)CC3)nc(N)c2cc1OC (stereo not given) [Doxazosin mesylate] | 20.8
35 | CCC(=O)O[C@]1(C(=O)SCF)[C@H](C)C[C@H]2[C@@H]3C[C@H](F)C4=CC(=O)C=C[C@]4(C)[C@@]3(F)[C@@H](O)C[C@@]21C [Fluticasone propionate] | 1.18
36 | Cc1ccccc1C(=O)Nc1ccc(C(=O)N2CCCC(O)c3cc(Cl)ccc32)c(C)c1 (stereo not given) [Tolvaptan] | 6.31
37 | CCOC(=O)[C@H](CCc1ccccc1)N[C@H]1CCc2ccccc2N(CC(=O)O)C1=O [Benazepril hydrochloride] | 0.498
38 | Cc1cc2c(s1)Nc1ccccc1N=C2N1CCN(C)CC1 [Olanzapine] | 3.32
39 | CN(C)C(=N)NC(=N)N [Metformin hydrochloride] | 4.58
40 | Nc1cccc2c1CN(C1CCC(=O)NC1=O)C2=O (stereo not given) [Lenalidomide] | -2.77
